# The campaign covered roughly 320,000 compounds. About 9,100 (2.8%) were called active. Another 3% or so got no clear call; they are omitted. The sample as a whole holds a higher share of actives than the screen did. Values without a mark were called inactive. The call rests on the fitted dose curve; in most records, active means well fitted activation curve with a large enough effect; inconclusive means small, poorly fitted or top-dose-only effect; inactive means no such curve, though single readings can be large or run the other way.
# Test: qHTS Assay for Rab9 Promoter Activators; further: nearly all actives have a fitted effect of over 60% in size; on activation, negative = inhibition: % of control where 0% means no effect
# Details: Huh7 Rab9 promoter-luciferase reporter, luminescence, 24 h; series mostly up to 9.22 µM; activation, negative = inhibition: at the top concentration
# Source text: NIH Chemical Genomics Center [NCGC] NIH Molecular Libraries Probe Production centers Network [MLPCN] MLPCN Grant: MH089537-01 Assay Submitter (PI): Yiannis A. Ioannou NCGC Assay Overview: Niemann Pick Type C (NPC) is a rare neurodegenerative lipidosis that is characterized by lipid storage in the endosomal/lysosomal system. Treatment modalities for this devastating disease are currently non-existent due to the severe obstacles associated with accessing the central nervous system with proteins or genes (Ioannou, 2000). We have developed a new paradigm, termed "Orphan Receptor Bypass Therapy" (ORByT), to address these disorders. This paradigm posits the existence of endogenous "suppressor" proteins whose expression can dramatically improve LSD pathogenesis. The goal is the identification/discovery of small chemical compounds that can modulate the expression of these proteins and provide a new treatment modality for these devastating disorders. One such protein whose overexpression reverses aspects of the NPC phenotype is Rab9. We have developed and optimized a cell based luciferase reporter assay in 1536 well format for the identification of up-regulators of the Rab9 promoter.
# The Rab9 promoter is cloned in front of the luciferase reporter gene, therefore […] promoter activation results in luciferase expression. Frozen stock of the Rab9 promoter transfected Huh7 cells were obtained from the laboratory of Dr. Yiannis Ioannou (The Mount Sinai School of Medicine, New York, NY). Cells were propagated and maintained at NCGC in medium containing RPMI-1640 supplemented with 10% FBS, 2mM L-glutamine, and 50ug/ml penicillin/streptomycin. Cells were harvested in and plated for assays in OP-MEM I reduced-serum medium supplemented with 10% FBS. The Amplite luciferase reporter gene assay kit was purchased from ABD Bioquest and prepared/stored according to manufacturers recommendations. qHTS Assay Setup: 1.Dispensed 5ul of Huh7 cells stably expressing Rab9-luciferase at a density of 1500 cells per well 1536-well plates. 2.Incubate cells at 37C, 5% CO2, and 95% humidity for 2 hours. 3.Transferred 23nl per well of compound in DMSO solution. 4.Incubated at 37C, 5% CO2, and 95% humidity for 24 hours. 5.Dispensed 3ul per well of Amplite reagent(ABD Bioquest) per well. 6.Incubate at ambient for 10 minutes. 7.Read using the luminescence protocol on the ViewLux plate reader (Perkin Elmer).
# Potency means the concentration at half of the fitted maximal effect.
Structure (SMILES),"activation, negative = inhibition",Potency
O=C(Nc1cccc(OC(=O)N2CCCCC2)c1)N1CCOCC1,1.14%,–
CN(C)C(=O)Oc1ccc2c(c1)O/C(=C\c1ccccc1)C2=O,–,1.41 µM (active)
CC(C)(C)c1ccc(OC(=O)N2CCCCC2)cc1,–,3.16 µM (active)
c1ccc2c(c1)[I+]c1ccccc1-2,-41.2% [at 46.1 µM],–
CN(C)C(=O)Oc1ccc(OCc2cccc[n+]2C)cc1,-5.21%,–
CNCC[C@H](Oc1ccc(C(F)(F)F)cc1)c1ccccc1,–,inactive
CC(=O)c1c(O)c(C)c(O)c(Cc2c(O)c3c(c(C(=O)/C=C/c4ccccc4)c2O)OC(C)(C)C=C3)c1O,-18.4% [at 46.1 µM],–
CN1CCN(C(=O)COc2ccc(C(C)(C)C)cc2Br)CC1,-3.98%,–
CCOC(=O)c1c(-c2ccccc2)oc2ccc(OC(=O)N(C)C)cc12,1.01%,–
C[C@@H]1C[C@@H]2O[C@H]2/C=C\C=C\C(=O)Cc2c(Cl)c(O)cc(O)c2C(=O)O1,-40.2%,–
